# About 83,000 compounds went through this panel and 20% of them were active in at least one assay; those are over-represented in the sample as a whole.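 Activity criterion: percent growth below 10, measured after cells in 96-well plates were exposed to a single compound concentration for 48 hours.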 Unmarked numbers belong to inactive results. Calls of active or inactive are those of the source.
# System: HL-60(TB) leukemia
# Assay: NCI-60 one-dose screen, 48 h (100 = growth as untreated, 0 = no growth, -100 = all killed)
# Settings: 10 µM unless noted
row,SMILES,growth
1,CC(C)(C)c1ccc(OC(=O)Nc2ccccc2)cc1,95.9%
2,Cc1cc(=O)[nH]c(=O)n1Cc1cn(-c2c3ccccc3nc3ccccc23)nn1,16.3%
3,COc1cc(/C=N/n2c(CN3CCOCC3)nc3ccccc3c2=O)cc(OC)c1OC,98.1%
4,O=C(c1ccc(Cl)cc1Cl)N1c2ccccc2Sc2ccccc21,35.8%
5,N=S(c1ccccc1[N+](=O)[O-])c1ccccc1[N+](=O)[O-],10.1%
6,O=C1/C(=C/c2ccccc2)CN(C(=O)c2cccnc2)C/C1=C\c1ccccc1,-8.8% (active)
7,COc1cc2nn(-c3ccccc3N)nc2cc1OC,102%
8,COc1cc2ncnc(Nc3cccc(Cl)c3F)c2cc1OC(=O)N1CCN(C)C[C@H]1C,102%
9,CCCCC(CCc1ccc([N+](=O)[O-])cc1)(C(C)=O)C(=O)OCC (centres undefined),93%
10,C=C(C)[C@@H]1CC[C@]2(C(=O)N3CCN(C)CC3)CC[C@]3(C)[C@H](CC[C@@H]4[C@@]5(C)C/C(=C/c6ccncc6)C(=O)C(C)(C)[C@@H]5CC[C@]43C)[C@@H]12,-21.7% (active)
11,CCCN1CC(c2ccc(OC)c(OC)c2)=C(c2cn(C(=O)OCC)c3ccccc23)C1=O,33.2%
12,Cc1nc2ccccc2n1CC1C(=O)NC(=O)NC1=O,102%
13,COc1cc(NC(=O)c2cc(O)c(CC=C(C)C)c(O)c2)cc2c1O[C@]1(C)CC[C@@H](O)C(C)(C)[C@H]1C2,9.12% (active)
14,COc1ccc(Cn2cc(C(=O)N=Nc3c(O)[nH]c4ccc(Br)cc34)nn2)cc1,85.2%
